Assay [1] is described as follows: NCI Yeast Anticancer Drug Screen. Data for the rad50 strain (AID 155).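 Note: 0% = growth of vehicle-only cultures of the same strain.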 The note with it: S. cerevisiae rad50 strain growth inhibition; at 50.0 µM; active compounds read high. In short, it runs like this: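 Relative growth inhibition (compound vs vehicle) was measured in yeast with a defined repair-gene alteration.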
Assay [2] is described as follows: NCI Yeast Anticancer Drug Screen. Data for the mec2-1 strain (AID 157). The note with it: S. cerevisiae mec2-1 strain, at 50.0 µM, active compounds read high. In short, it runs like this:
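Readout is yeast growth inhibition, normalised to vehicle-treated controls, in the mec2-1 strain exposed to compound.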

Assay [3] is described as follows: NCI Yeast Anticancer Drug Screen. Data for the sgs1 mgt1 strain (AID 161).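 Note: 0% = growth of cultures given vehicle only.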 The note with it: S. cerevisiae sgs1 mgt1 strain, at 50.0 µM, active compounds read high. In short, it runs like this: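 Compounds are added to genetically altered yeast, and growth is compared with cultures given vehicle alone to give percent inhibition.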
Assay [4] is described as follows: NCI Yeast Anticancer Drug Screen. Data for the cln2 rad14 strain (AID 165).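 Note: 0% = growth equal to vehicle treated cultures.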 The note with it: S. cerevisiae cln2 rad14 strain, at 50.0 µM, active compounds read high. In short, it runs like this: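 Relative to vehicle controls, growth inhibition of compound-treated cln2 rad14 yeast was recorded.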
Assay [5] can be described thus: NCI Yeast Anticancer Drug Screen. Data for the bub3 strain (AID 167). Conditions: S. cerevisiae bub3 mutant strain, at 50.0 µM, active compounds read high. In short, it runs like this:
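Screening used yeast with an engineered genetic alteration affecting cell cycle control. Compound-exposed cultures were compared with vehicle cultures, and reduced growth was taken as inhibition.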

The nature of assay [6]: NCI Yeast Anticancer Drug Screen. Data for the mlh1 rad18 strain (AID 175). Conditions: S. cerevisiae mlh1 rad18 strain growth inhibition; at 50.0 µM; active compounds read high. In short, it runs like this:
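Test agents were incubated with a yeast strain of defined genotype (DNA damage repair defect). Inhibition of growth was derived by comparison with vehicle-exposed cultures.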

The panel holds about 79,000 compounds, 15% with a hit somewhere; the sample as a whole holds those more often. A number with no mark means an inactive call. Calls of active or inactive are those of the source. Cut-off read from the data, not from the text of the source: active = growth inhibition above about 70%; inactive = the rest.

Turning to `NC(=O)c1cc(N(CCCl)CCCl)c([N+](=O)[O-])cc1[N+](=O)[O-]`, the growth inhibition in assay [1] is 38.9%; in assay [2], -11.1%; in assay [3] it was 10.4%; in assay [4], 14.4%; in assay [5], 18.6%; in assay [6], 5.5%.

For the compound `CNCCc1ccccc1`, the growth inhibition in assay [1] is 26%; in assay [2], 6.05%; in assay [3], 14.3%; in assay [4] it was 14.6%; in assay [5], -33.8%; in assay [6], -3.05%.

As for `Oc1ccccc1C=NCCN=Cc1ccccc1O`, the growth inhibition in assay [1] is -15.2%; in assay [2], -11.6%; in assay [3], -1.1%; in assay [4], -41.2%; in assay [5], -9.2%; in assay [6], 31.8%.

`C[CH2][Pb]([CH2]C)([CH2]C)[N]1C(=O)c2c(Cl)c(Cl)c(Cl)c(Cl)c2C1=O`: the growth inhibition was 67.7% in assay [1]; 34.5% in assay [2]; 93.1% (active) in assay [3]; 25.4% in assay [4]; 33.8% in assay [5]; 78.3% (active) in assay [6].

For the compound `Cc1cc(C)[c]([Hg][Cl])c(C)c1`, the growth inhibition in assay [1] is 98.5% (active); in assay [2] it was 98.7% (active); in assay [3], 98.7% (active); in assay [4] it was 96.2% (active); in assay [5] it was 98.7% (active); in assay [6] it was 97.8% (active).

Regarding `C=C[CH2][Sn]([CH2]C=C)([CH2]CCC)[CH2]CCC`, the growth inhibition in assay [1] is 99.4% (active); in assay [2], 99.5% (active); in assay [3], 99.6% (active); in assay [4] it was 99.2% (active); in assay [5], 99.5% (active); in assay [6] it was 99.4% (active).

`Oc1ccccc1I`: the growth inhibition was 11.9% in assay [1]; 4.85% in assay [2]; -57% in assay [3]; -8.7% in assay [4]; -42.9% in assay [5]; -14.2% in assay [6].

Regarding `CC(=O)NCN(C)[N+](=O)[O-]`, the growth inhibition in assay [1] is -9.6%; in assay [2] it was -4.95%; in assay [3] it was 8.85%; in assay [4], -11%; in assay [5] it was -19.8%; in assay [6], -6.5%.

Consider `O=c1cc([N+](=O)[O-])n(O)cc1[N+](=O)[O-]`, for which the growth inhibition in assay [1] is 31.1%; in assay [2], 12.6%; in assay [3], 32.5%; in assay [4] it was 21.2%; in assay [5], -4.1%; in assay [6] it was 44.5%.

Take `CCCCCCCNC(c1ccccc1)C(O)c1ccccc1` (stereo unspecified): the growth inhibition in assay [1] was 8.4%; in assay [2], 10.4%; in assay [3] it was 12.1%; in assay [4], -40.2%; in assay [5] it was 1.55%; in assay [6], -3.05%.

In the case of `CN1CCNCC1`, the growth inhibition is 11.1% in assay [1]; -6.55% in assay [2]; -10.5% in assay [3]; -18.4% in assay [4]; 11.5% in assay [5]; 5.75% in assay [6].

For the compound `O=S(=O)(O)O.[Cr+3].[NH-]CC[NH-].[NH-]CC[NH-].[NH-]CC[NH-]`, the growth inhibition in assay [1] is -20.7%; in assay [2], -20.1%; in assay [3], 0.75%; in assay [4] it was -36.5%; in assay [5], 10%; in assay [6], 7.25%.

Turning to `CCCCC[CH2][Sn](=[O])[CH2]CCCCC`, the growth inhibition in assay [1] is 8.25%; in assay [2], 3.35%; in assay [3], -9.4%; in assay [4], -24.6%; in assay [5], 6.8%; in assay [6] it was -11.4%.

As for `[Pd].c1ccc([PH+](CC[PH+](c2ccccc2)c2ccccc2)c2ccccc2)cc1.c1ccc([PH+](CC[PH+](c2ccccc2)c2ccccc2)c2ccccc2)cc1`, the growth inhibition in assay [1] was 24.8%; in assay [2], 12.8%; in assay [3], 59.5%; in assay [4], 15.1%; in assay [5], 15.7%; in assay [6], 24.2%.

Turning to `CCCCC1(CCO)C(=O)NC(=O)NC1=O`, the growth inhibition in assay [1] is -12.1%; in assay [2], -2.65%; in assay [3], -5.7%; in assay [4], -19.1%; in assay [5], 28.4%; in assay [6] it was -20.6%.

With `COC(=O)c1ccccc1N`, the growth inhibition was 13.5% in assay [1]; 1.95% in assay [2]; -0.55% in assay [3]; -29.5% in assay [4]; -2.9% in assay [5]; -6.75% in assay [6].

Turning to `O=[N+]([O-])c1ccc2sc3ccccc3c2c1`, the growth inhibition is 63.1% in assay [1]; 12.2% in assay [2]; 26.3% in assay [3]; 44% in assay [4]; -3.35% in assay [5]; 58.8% in assay [6].

Take `O=S(=O)(F)c1cc(Cl)c(O)c(S(=O)(=O)F)c1`: the growth inhibition in assay [1] was 10.1%; in assay [2], 6.25%; in assay [3], 5.8%; in assay [4], 3.65%; in assay [5] it was -2.75%; in assay [6], 10.1%.

In the case of `c1ccc2c(c1)sc1ccccc12`, the growth inhibition was 15.5% in assay [1]; -13.7% in assay [2]; 16.9% in assay [3]; -29.4% in assay [4]; -8.6% in assay [5]; 15.2% in assay [6].

As to `[N-]=[N+]=CC(=O)c1ccc(Cl)cc1`, the growth inhibition in assay [1] is 34.5%; in assay [2], 28.4%; in assay [3] it was 14%; in assay [4] it was -16.5%; in assay [5], 50.1%; in assay [6], 52.2%.

With `O=C(Oc1cc(Cl)c(S(=O)(=O)F)cc1Cl)c1ccc([N+](=O)[O-])cc1`, the growth inhibition in assay [1] is 78.2% (active); in assay [2], 86% (active); in assay [3], 90.2% (active); in assay [4] it was 64.8%; in assay [5], 73.5% (active); in assay [6] it was 89.9% (active).

(Values after PubChem BioAssay (NCI).)
